# According to PubChem BioAssay AID488857 (Sanford-Burnham Center for Chemical Genomics, 2010):
# The whole screen tested about 1,400 compounds, of which about 560 (40%) were called active. So high a share suggests a set chosen from earlier hits. This is one part of the list. Unmarked numbers belong to inactive results.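 The calls were made as follows: active = mean inhibition over duplicate tests at 10 µM above 50%; inactive = the rest.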
# Assay: ASC/caspase-1 reporter retest in S. cerevisiae at one dose, specificity check for NALP1 project (AID 488857)
# Details: S. cerevisiae ASC/Caspase-1, beta-galactosidase luminescence, 24 h; at 10 µM; hits give high values
row,Compound,inhibition
1,COc1ccc(N2CCN(CCNC(=O)Nc3ccc(Cl)cc3)CC2)cc1,39.5%
2,O=S(=O)(Nc1ccc(-n2cccc2)cc1)c1ccc(Cl)cc1Cl,37.6%
3,CC(/C=N/NC(=O)c1c(Br)cnn1C)=C\c1ccccc1,56.6% (active)
4,CC1(C)CC(=O)c2cc(C(=O)O)c(=O)n(-c3ccccc3)c2C1,37.4%
5,CC(NC(=O)c1ccc(F)cc1)C(=O)NC1=NCCS1 (centres undefined),38.4%
6,Cc1ccc(Nc2nnc(SCC(=O)Nc3ccc(S(=O)(=O)N4CCOCC4)cc3)s2)cc1,36%
7,Cc1cccc(/C(N)=N/OC(=O)c2ccc(Cl)cc2Cl)c1,32.9%
8,COC(=O)c1ccc(NC(=O)C(=O)N2CCCC2)cc1,52.5% (active)
9,COc1ccc(Cc2nnc(SC)[nH]c2=O)cc1,20.1%
10,COc1ccccc1C(=O)Nc1nc2nc(-c3ccccc3)cc(=O)n2[nH]1,15.4%
11,O=C(Nc1ccc(Cl)cc1)C1=Cc2ccccc2OC1,65.8% (active)
12,Clc1cccc(OCCN2CCN(CCOc3cccc(Cl)c3)CC2)c1,65.6% (active)
13,CCC(C)c1ccc(OCCn2ccnc2)cc1 (centres undefined),73.5% (active)
14,O=C(c1ccc(Br)o1)N(c1ccccn1)C1CCCCC1,33.8%
15,CN(C)CCCN(C(=O)CCS(=O)(=O)c1ccccc1)c1nc2cc3c(cc2s1)OCO3,70.2% (active)
16,Cc1ccccc1OCC(=O)Nc1sc2c(c1C#N)CCC2,35.5%
17,C=CCc1cc(Cl)ccc1OCCNCCCOC,48.5%
18,Cc1cc(Cl)c(OCCCN2CCCCC2)c(Br)c1,24.1%
19,Cc1ccc(S(=O)(=O)N[C@@H](Cc2ccccc2)C(=O)CCl)cc1,-4.2%
20,CCOc1ccc(C2N(c3ccc(F)cc3)C(=O)C3CCCN32)cc1 (centres undefined),26.1%
21,Cc1nc(C)c(/C(O)=C/c2nc3ccccc3oc2=O)s1,44%
22,CCCc1[nH]nc2c1C(c1ccoc1)C(C#N)=C(N)O2 (centres undefined),43.1%
23,COC(=O)c1c(N)c(C#N)c2n1CCCCC2,37.8%
24,CCOC(=O)/C=C/C(=O)Nc1cccc([N+](=O)[O-])c1,55.5% (active)
25,Nc1[nH]ncc1N=Nc1ccc(Cl)cc1,64.8% (active)
26,O=C1NC(c2ccccc2)Nc2c1sc(=S)n2-c1ccccc1 (centres undefined),32.5%

row,Compound,inhibition
1,Cc1ccc2oc(-c3ccc(NC(=O)c4cccnc4)cc3)nc2c1,46.7%
2,CCN(C(=O)COC(=O)c1cccnc1Nc1cccc(C(F)(F)F)c1)C1CCS(=O)(=O)C1 (centres undefined),29.9%
3,CC1Cc2ccccc2N1CC(=O)Nc1ccc2c(c1)OC(F)(F)O2 (centres undefined),29.9%
4,Cc1cc(=O)oc2cc(OCC(=O)N3CCN(C(=O)c4ccco4)CC3)ccc12,30.7%
5,COc1cccc(OCc2ccc(C(=O)NCC3CCCO3)cc2)c1 (centres undefined),48.8%
6,CCOC(=O)/C(=C/c1ccc(OC(=O)c2ccccc2)cc1)C(C)=O,59.9% (active)
7,COCCNC(=O)CCc1ccc(S(=O)(=O)Nc2ccc(C)cc2)cc1,25.9%
8,CCN(CCO)Cc1csc2ccc(Br)cc12,55.5% (active)
9,CC(=O)n1cc(-c2ccncc2)c2ccccc21,52.4% (active)
10,CCNC(=S)SCCOc1ccccc1C,79.3% (active)
11,COc1ccc(C2=NN3C(=O)c4c(ccc(OC)c4OC)C3C2)cc1 (centres undefined),50.4% (active)
12,O=C(Nc1cccc(-c2cn3ccccc3n2)c1)c1cccc(Cl)c1,58.9% (active)
13,CNC(=O)c1nnsc1S(=O)(=O)c1ccc(Cl)cc1,73% (active)
14,Cc1ccc(C)c(NC(=O)CSc2nnc(-c3ccccc3)o2)c1,45.4%
15,Cc1cccc(/C(N)=N/OC(=O)c2ccc3c(c2)OCO3)c1,55.8% (active)
16,CN1c2ccccc2-c2nc3ccccc3n2C1c1cccs1 (centres undefined),62.9% (active)
17,O=C(Nc1ccc2c(c1)CCC2)c1ccccc1,71.7% (active)
18,C=C(C)COc1ccc2c(CC)cc(=O)oc2c1C,61.5% (active)
19,COc1ccc(/C=N/OC(=O)Nc2ccccc2)cc1[N+](=O)[O-],32.5%
20,O=C(NCCCc1ccccc1)c1ccccc1O,47.4%
21,COC(=O)C(CCSC)NC(=O)Cn1ncc2c(=O)oc3ccccc3c21 (centres undefined),42%
22,CCCCCOc1ccc(Br)cc1/C(C)=N/NC1=NCCN1,78.4% (active)
23,CCOC(=O)COc1ccc2ccccc2c1/C=C/[N+](=O)[O-],99.9% (active)
24,CCc1ccc(S(=O)(=O)/N=C2/C=C(Sc3ncn[nH]3)C(=O)c3ccccc32)cc1,96% (active)
25,O=C(CC1Sc2ncnn2C1=O)Nc1ccc(Br)cc1 (centres undefined),33.6%
26,Cc1[nH]n(-c2ccccc2)c(=O)c1C(C[N+](=O)[O-])c1ccc(Br)cc1 (centres undefined),79% (active)

row,Compound,inhibition
1,CCOC(=O)c1c(-c2cccs2)csc1NC(=O)C(C)(C)C,44.8%
2,O=C(CN1CCN(c2cccc(Cl)c2)CC1)Nc1ccc(S(=O)(=O)N2CCOCC2)cc1,33.4%
3,C=CCNCCOCCSc1ccc(Cl)cc1,42.4%
4,Cc1cccc(Oc2nc(CN3CCOCC3)nc3sc4c(c23)CCCC4)c1,75.2% (active)
5,O=C(Cn1cccc(C(F)(F)F)c1=O)c1ccc(Cl)cc1,20.5%
6,c1cc2c3c(cccc3c1)NC1(CCCCCC1)N2,19.9%
7,CCOC(=O)CNC(c1ccccc1)c1cc(Br)ccc1NC(=O)CCN1CCOCC1 (centres undefined),44.6%
8,O=C(CN1CCc2ccccc2C1)NCc1ccco1,36.3%
9,CCn1nc(C)cc1Nc1ccccc1,32.9%
10,CS(=O)(=O)N1CCC(C(=O)Nc2ccc3c(c2)OCO3)CC1,19.4%
11,CCOC(=O)C1CCCN(Cc2ccc(OCC)cc2)C1 (centres undefined),30.4%
12,COc1ccc(CNC(=O)CCNS(=O)(=O)c2ccc(C)cc2)cc1,43.1%
13,CCN1CCN(Cc2cccc(Oc3ccccc3)c2)CC1,40%
14,O=[N+]([O-])c1ccc2nc(-c3ccccn3)[nH]c2c1,70% (active)
15,COc1ccc(NCc2ccc([N+](=O)[O-])s2)c(OC)c1,49%
16,COc1ccc(C(=O)NCc2ccccc2)cc1S(=O)(=O)N1CCCc2ccccc21,39%
17,COc1ccc(OC)c(/C=c2\sc3nc(-c4cccs4)nn3c2=O)c1,23.2%
18,Cc1ccc(NC(=O)N2CCc3ccccc3C2)cc1,69.2% (active)
19,CCOc1ccc(OCCCCn2ccnc2)cc1,54.8% (active)
20,Cc1ccc(C(=O)/C=C/c2ccc3c(c2)OCO3)o1,32.1%
21,CC(C)c1ccc(NCCC(=O)c2cccs2)cc1,42%
22,O=C(O)[C@@H](c1ccccc1)N1Cc2ccccc2C1=O,22.6%
23,COc1ccc(NC(=O)c2sc(N3CCOCC3)nc2-c2ccccc2)c(OC)c1,57.7% (active)
24,NC(=S)N/N=C/c1coc2c(ccc3ccccc32)c1=O,58% (active)
25,COc1cccc(-c2nn(C)c3sc(C(=O)N4CCOCC4)cc23)c1,51.4% (active)
26,O=C(CSCc1cnn(-c2ccccc2)c1-n1cccc1)NCc1ccc2c(c1)OCO2,57.3% (active)

row,Compound,inhibition
1,O=[N+]([O-])c1cc(Cc2ccccc2)cc(C=Nc2ccc(N3CCOCC3)cc2)c1O,51.5% (active)
2,COc1cc(C2SCC(=O)N2CCCN(C)C)cc(OC)c1OC (centres undefined),23.1%
3,Cc1cc(C)cc(OCc2nnc(SCC(=O)OC(C)C)o2)c1,61.5% (active)
4,CCOC(=O)N/N=C/c1ccc(N(CC)CC)cc1O,72.5% (active)
5,O=C(OCCN1CCCCC1)c1cc2ccccc2o1,18.4%
6,Cc1ccc(-c2cc(NC(=O)CSc3n[nH]c(N)n3)n(-c3ccccc3)n2)cc1,21.9%
7,O=c1c2c(C(F)(F)F)cc(C(F)(F)F)nc2[nH]n1-c1ccccc1,33%
8,CCSc1nnc(NC(=O)c2ccccc2)s1,85.4% (active)
9,COC(=O)c1ccc(Cn2cnc3c(cnn3-c3ccc(Cl)cc3)c2=O)o1,35.1%
10,Cc1c(-c2nc(N)nc(Nc3ccccc3)n2)oc2ccccc12,45.6%
11,CCOc1ccccc1C(=O)Nc1cnn(Cc2ccc(F)cc2)c1,61.2% (active)
12,CCCCOc1ccc(C(=O)CCN2CCCCC2)cc1,32.5%
13,CN(C)c1ccc(N/C=C/C(=O)c2ccccc2)cc1,62.9% (active)
14,N=c1ccn(Cc2ccc(Cl)cc2Cl)cc1,38%
15,O=C(O)CCCCc1nc2ccccc2s1,32%
16,COc1cc2nc(Cl)nc(N3CCN(C)CC3)c2cc1OC,30%
17,Cc1ccc(C(=O)NCCSCc2ccccc2)cc1[N+](=O)[O-],52.2% (active)
18,CCOc1c(Cl)cc(CNCC(C)C)cc1OC,50% (active)
19,O=C(NNC(=O)c1ccc(-c2ccccc2)cc1)Nc1ccc(F)cc1F,42.6%
20,Nc1ccccc1-c1nc2ccccc2[nH]1,83% (active)
21,COc1ccc(CNc2cccc(F)c2)cc1Br,72.2% (active)
22,Cc1ccc(S(=O)(=O)NCC(=O)N(CC(=O)NC(C)(C)C)Cc2cccs2)cc1,34.8%
23,COc1ccc2[nH]c(C)c(CCNC(=S)Nc3cc(C)cc(C)c3)c2c1,17%
24,O=c1ncn(-c2cccc(F)c2)c2ncccc12,35.6%
25,CCCCCCOc1ccc(-c2ccc(C#N)cn2)cc1,37.6%
26,CCc1ccc(OCC(=O)Nc2ccc(CN3CCCCC3)cc2)cc1,55.1% (active)
